Test results taken from ChEMBL document CHEMBL1201862, “PubChem BioAssay data set” (2004).
The whole screen tested about 54,000 sequences, of which about 2,800 (5.2%) were called active. Cut-off read from the data, not from the text of the source: active = GI50 up to about 1.1 µM and inactive = higher. These entries were drawn from the full list. Entries with a potency or affinity are not part of this list.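 1) Cells in 96-well plates. 2) Compound, 48 h, 5 concentrations. 3) Linear interpolation between surrounding doses. 4) Unreached endpoint = highest concentration. GI50: concentration for 50% inhibition of growth.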

Test system: NCI-H226
Assay: NCI tumour cell line growth inhibition, 48 h

Row | Substance | GI50
1 | cis-Bis[[(trimethylsilyl)methyl]amino]tetrachloroplatinum(IV), CHEMBL2146191 | 13.6 µM
2 | CISPLATIN, CHEMBL11359 | 5.05 µM
3 | [Bis(aminomethyl)dimethylsilane]tetrachloroplatinum(IV), CHEMBL2146190 | 4.49 µM
4 | [Bis(aminomethyl)tetramethylenesilane]tetrachloropaltinum(IV), CHEMBL2146189 | 8.18 µM
5 | mu-(1,7-nanodiamine-N,N')bis-(cis-aminedichloroplatimum (II)), CHEMBL2146215 | 1.07 µM
6 | [Bis(aminomethyl)tetramethylenesilane]dichloropaltinum(II), CHEMBL2146205 | 32.9 µM
7 | [Bis(aminomethyl)pentamethylenesilane]dichloropaltinum(II), CHEMBL2146202 | 1.43 µM
8 | [Bis(aminomethyl)ethylmethylsilane]tetrachloroplatinum(IV), CHEMBL2146192 | 5.75 µM
9 | [Bis(aminomethyl)diethylsilane]tetrachloroplatinum(IV), CHEMBL2146203 | 1.5 µM
10 | [Bis(aminomethyl)pentamethylenesilane]tetrachloropaltinum(IV), CHEMBL2146204 | 3.88 µM
11 | [Bis(aminomethyl)dimethylsilane]dichloroplatinum (II), CHEMBL2146201 | 35.8 µM
